Inconclusive results are not listed. Where a call stands in place of a potency, no number is given. Active and inactive are the calls of the source. The call rests on the fitted dose curve.

The assay in a line: qHTS assay to identify small molecule antagonists of the estrogen receptor alpha (ER-alpha) signaling pathway using the BG1 cell line (AID 743080).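 Further: BG1 cells stimulated with 17beta-estradiol alongside compound; nearly all actives have a fitted effect of over 25% in size.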 Conditions: BG1Luc4E2 ERE-luciferase antagonist mode, luminescence; series mostly up to 70.3 µM. From the text:
National Center for Advancing Translational Sciences [NCATS]
NIH Chemical Genomics Center [NCGC]
U.S. Environmental Protection Agency [EPA]
National Institutes of Environmental Health Sciences [NIEHS]
National Toxicology Program [NTP]
U.S. Food and Drug Administration [FDA]
Estrogen receptor (ER), a nuclear hormone receptor, plays an important role in development, metabolic homeostasis and reproduction. Endocrine disrupting chemicals (EDCs) and their interactions with steroid hormone receptors like ER causes disruption of normal endocrine function. Therefore, it is important to understand the effect of environmental chemicals on the ER signaling pathway. To identify ER antagonists, BG1-Luc-4E2 cell line (provided by Dr. Michael Denison from University of California) has been used to screen the Tox21 10K compound library. BG1Luc4E2 cell line endogenously expresses full-length ER-alpha and is stably transfected with a plasmid containing four estrogen responsive elements (ERE) upstream of a luciferase reporter gene.
Tox21 Assay Protocol Summary:
BG1-Luc-4E2 cells were cultured in phenol red free assay medium containing 10% charcoal stripped FBS for 5 days before the assay was performed. The cells were dispensed at 4,000 cells/4 uL of assay medium per well into white wall/solid-bottom 1536-well plates using a Multidrop Combi (ThermoFisher Scientific, Waltham, MA) dispenser. The assay plates were incubated at a 37C and 5% CO2 for 24 h, and then 23 nL of compounds dissolved in DMSO, positive controls or DMSO only was transferred to the assay plate using a Pintool station (Kalypsys, San Diego, CA), followed by addition of 1 uL of 17beta-estradiol in assay medium using a Flying Reagent Dispenser (Aurora Discovery, San Diego, CA). After the plates were incubated at 37 C and 5% CO2 for 21.5 h, 1 uL of CellTiter-Fluor reagent (Promega, Madison, WI) of measuring cytotoxicity was added using Flying Reagent Dispenser (FRD) to each well. The assay plates were incubated at 37 C and 5% CO2 for additional 30 min and the fluorescence intensity was quantified by a ViewLux plate reader (PerkinElmer, Shelton, CT). For measuring luciferase reporter gene activity, 4 uL of ONE-Glo reagent (Promega) was added to each plate using an FRD and luminescence was quantified by a ViewLux plate reader after 30 min incubation at room temperature.
(In qHTS, concentration-response curves come from the screen itself.)
Consider `CC(N)C(=O)OC(C)(C)Cc1ccc(Cl)cc1` (stereo not given), for which the Potency entry was “inactive”. As for `O=C(O)Cc1cn(-c2ccccc2)nc1-c1ccc(Cl)cc1`, the Potency entry was “inactive”. Consider `O=C1CCCC(=O)O1`, for which the Potency entry is “inactive”. Same read-out and setting: under `O=C(O)c1ccc(Cl)cc1Cl` stands “inactive”.

Take `CC(CO)c1ccccc1` (stereo not given): the Potency result is “inactive”. For the compound `CCOc1cc(NC(C)=O)ccc1C(=O)OC`, the Potency entry is “inactive”. The same measure, in the same setting: under `O=C(O)c1cc(Cl)cc([N+](=O)[O-])c1Cl` stands “inactive”; under `CCCCOC(=O)c1ccccc1`, “inactive”; under `O=C1c2ccccc2C(=O)c2cc(S(=O)(=O)O)ccc21`, “inactive”.

As to `Nc1ccc2cc(S(=O)(=O)O)cc(O)c2c1`, the Potency entry was “inactive”. Same read-out and setting: under `CN1C(C)(C)CCCC1(C)C` stands “inactive”; under `CCC(C)NC(N)=O` (stereo not given), “inactive”; under `Cc1ccc2c(c1)OCC(=O)CO2`, “inactive”. For the compound `CCCCCCCCOS(=O)(=O)O`, the Potency entry is “inactive”. Still for that read-out and setting: under `COC(=O)CCCCCCCC(=O)OC` stands “inactive”; under `c1ccc2nccnc2c1`, “inactive”.

For `CCN1CCc2nc(N)oc2CC1`, the Potency result is “inactive”. As for `CCNC(=O)C1CC(C)CCC1C(C)C` (stereo not given), the Potency result is “inactive”. As to `CC(C)(C)c1n[nH]c(=S)n(N)c1=O`, the Potency entry was “inactive”.

On to `CC(C)NCC(O)COc1ccc(COCCOC(C)C)cc1` (stereo not given), for which the Potency entry is “inactive”. Still for that read-out and setting: then `Nc1ccc([N+](=O)[O-])c(N)c1`, with “inactive”; and `CC(CC=O)CCCC(C)(C)O` (stereo not given), with “inactive”. On to `O=S(O)(O)=S`, for which the activity change, negative = inhibition was -6.18% [at 8.47 µM] (inactive). Consider `COc1ccc(-c2cc(=O)c3c(O)cc(O[C@@H]4O[C@H](CO[C@@H]5O[C@@H](C)[C@H](O)[C@@H](O)[C@H]5O)[C@@H](O)[C@H](O)[C@H]4O)cc3o2)cc1O`, for which the Potency result is “inactive”. The same measure, in the same setting: then `Cc1c(I)c(=O)n(-c2ccccc2)n1C`, with “inactive”; and `O=C(CCN1CCN(CCO)CC1)N1c2ccccc2Sc2ccc(C(F)(F)F)cc21`, with “inactive”. As for `O=C(CS(=O)Cc1ccco1)NC/C=C\COc1cc(CN2CCCCC2)ccn1` (stereo not given), the Potency entry is “inactive”. On the same count and under the same terms, under `O=C1O[C@@H]2[C@@H](O)[C@H](O)O[C@@H]2[C@H]1O` stands “inactive”; under `CCCCCCN`, “inactive”; under `Cc1cc(C(C)(C)C)c(O)c(C)c1CC1=NCCN1`, “inactive”.

For the compound `CCCCCCCCC(=O)Cl`, the Potency entry was “inactive”.

As to `CC1=CCC(C(C)C)=CC1`, the Potency result is “inactive”.

With `CC(C)(C)NC(N)=O`, the Potency result was “inactive”. For the compound `O=C(O)Cc1ccc(Cl)cc1Cl`, the Potency result is “inactive”.

As to `COc1cc2c(cc1OC)[C@@H]1CC(=O)[C@@H](CC(C)C)CN1CC2`, the Potency entry is “inactive”. Regarding `CCC(CC)CO`, the Potency result is “inactive”. Same read-out and setting: then `CCCCCCCCCC(C)=O`, with “inactive”; and `CC(C)CCCC(C)(C)O`, with “inactive”; and `CCOC(=O)c1ccc(OC(=O)CCCCCN=C(N)N)cc1`, with “inactive”. On the same count and under the same terms, under `O=C(OCc1ccccc1)C(=O)OCc1ccccc1` stands “inactive”.

These data come from PubChem BioAssay (Tox21).
